# Source: PubChem (several laboratories)
# SARS 3CLpro inh-1 = SARS-CoV 3CLpro protease inhibition; P0C6X7; recombinant SARS-CoV 3CLpro, quenched FRET peptide cleavage; inhibition, % at 6 µM; 290,000 compounds, 0.14% hits; AID 1706; in the data active means inhibition above about 12%
# GDH-TPI inh = GDH-TPI coupled enzyme inhibition counter-screen; GDH-TPI coupled enzyme counterscreen, NADH absorbance; inhibition, % at 4.8 µM; 360,000 compounds, 1.2% hits
# CCHFV vOTU inh = CCHFV vOTU protease inhibition; 370,000 compounds, 0.55% hits; inhibition, % at 11.5 µM; Pep-AMC fluorescence
# RecA intein inh = inhibitors of M. tuberculosis RecA intein splicing | cell-free RecA intein splicing, fluorescence | inhibition, % (test concentration not listed) | 290,000 compounds, 0.75% hits | AID 2221; in the data active means inhibition above about 30%
# Mtb FBA inh = inhibits M. tuberculosis FBA enzyme | P9WQA3 | purified M. tuberculosis FBA, fluorescence read-out | inhibition, % at 1 µM | 360,000 compounds, 2.3% hits; in the data active means inhibition above about 27%
# Target sequence (P9WQA3 whole entry, looked up): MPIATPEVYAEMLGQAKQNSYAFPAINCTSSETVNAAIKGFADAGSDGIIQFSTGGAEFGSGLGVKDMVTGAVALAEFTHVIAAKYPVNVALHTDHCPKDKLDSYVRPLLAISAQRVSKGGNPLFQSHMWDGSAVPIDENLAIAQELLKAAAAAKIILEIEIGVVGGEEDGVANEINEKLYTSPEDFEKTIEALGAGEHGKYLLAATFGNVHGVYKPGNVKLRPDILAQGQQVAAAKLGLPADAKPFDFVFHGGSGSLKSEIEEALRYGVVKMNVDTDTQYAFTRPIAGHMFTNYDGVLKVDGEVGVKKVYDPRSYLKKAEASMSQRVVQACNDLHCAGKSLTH
# VHR inh abs = DUSP3 (human) phosphatase inhibition. P51452. recombinant VHR phosphatase, pNPP absorbance. inhibition, % at 13.3 µM. 290,000 compounds, 0.52% hits. AID 1654; in the data active means inhibition above about 50%
# Target sequence (P51452 whole entry, looked up): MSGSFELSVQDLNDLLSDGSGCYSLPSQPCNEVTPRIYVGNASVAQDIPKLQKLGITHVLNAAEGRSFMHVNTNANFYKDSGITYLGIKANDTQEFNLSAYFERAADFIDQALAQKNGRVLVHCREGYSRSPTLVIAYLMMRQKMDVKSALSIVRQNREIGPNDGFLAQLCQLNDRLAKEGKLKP
# SARS 3CLpro inh-2 = SARS 3CLpro inhibition, confirmation assay; shares compounds with SARS 3CLpro inh-1; QFRET protease activity assay; inhibition, % at 6 µM; 380 compounds, 36% hits; AID 1879; in the data active means inhibition above about 13%
# Numbers stand for hits; 0 = inactive; - = no result shown. Only some compounds are listed: those with a hit (about 4.7% of all), similar ones and a draw of the others. Unless noted, no stated cut-off is given here; in the data, active means inhibition above about 30%; inactive means the rest.
SMILES,SARS 3CLpro inh-1,GDH-TPI inh,CCHFV vOTU inh,RecA intein inh,Mtb FBA inh,VHR inh abs,SARS 3CLpro inh-2
Cc1cccc(OCC(=O)Nc2cc(Cl)ccc2-n2cncn2)c1C,-,0,0,0,0,-,-
CCOC(=O)C1=C(C)NC(SC)=NC1c1ccc(OC)cc1 (stereo unspecified),0,0,0,0,0,0,-
COc1cc(NC(=O)c2cc(Cl)nnc2Cl)cc(OC)c1OC,22,0,0,0,0,0,0
Cc1ccc(C)c(N2CCN(C(=O)CCS(=O)(=O)c3ccc4c(c3)NC(=O)C(C)S4)CC2)c1 (stereo unspecified),13,0,0,0,0,0,0
Cc1noc(C)c1S(=O)(=O)Nc1ccc(C(=O)Nc2ccc(OC(F)(F)F)cc2)cc1,13,0,0,0,0,0,0
CCCCOc1ccc(C(=O)Oc2cccnc2)cc1,19,0,0,0,0,0,14
NC(=O)CCn1c(C(=O)c2cccc([N+](=O)[O-])c2)c2ccccc2[n+]1[O-],26,0,0,0,0,0,26
COc1ccc(P2(=O)Nc3ccccc3N2)cc1,0,0,0,0,0,0,-
COc1ccc(NC(=O)CSCC(=O)Nc2cc(Cl)ccc2N2CCCC2)cc1,0,0,0,0,0,0,-
CO[C@@H]1CN(C)C(=O)c2cc(NS(=O)(=O)c3ccc(C)cc3)ccc2OC[C@H](C)N(Cc2nccs2)C[C@H]1C,-,-,0,-,-,-,-
CCOc1ccc(C2C(C(=O)c3ccc(C)o3)=C(O)C(=O)N2c2nc(C)c(C(=O)OC)s2)cc1 (stereo unspecified),12,0,0,0,0,0,0
O=C1OC(Nc2ncccn2)c2ccccc21 (stereo unspecified),0,0,0,0,0,0,-
COc1ccc(Nc2nc3cc(C)ccc3cc2C#N)cc1,0,0,0,0,0,0,-
CCCCNC(=O)C1(C)CCN1C(=O)c1cc(-c2cccs2)oc1C (stereo unspecified),-,0,0,-,0,-,-
COCCCn1c(-c2ccc(OC)cc2)nc2c1c(=O)[nH]c(=O)n2Cc1ccccc1,0,0,0,0,0,0,-
Cc1ccc(-c2cc(-c3ccccc3)nc(Cl)n2)cc1,0,0,0,0,0,0,-
CCOc1ccc(NC(=O)CSc2nc(NS(=O)(=O)c3ccc(C)cc3)cc(=O)[nH]2)cc1,13,0,0,0,0,0,0
O=C(NCC(=O)N1CC(O)CC1C(=O)N1CC(O)CC1C(=O)OCc1ccccc1)OCc1ccccc1 (stereo unspecified),0,0,0,0,0,0,-
CCCOC(=O)c1c(-c2ccc(C)cc2C)csc1NC(=O)C1C2CCC(O2)C1C(=O)O (stereo unspecified),12,0,0,0,0,0,0
CCC1CCCCN1C(=O)c1cc2c(=O)n3cccc(C)c3nc2s1 (stereo unspecified),0,0,-,-,0,0,-
COc1cc(/C=N/NC(=O)c2cccc(NC(=O)c3ccccc3C)c2)ccc1O,0,0,0,0,0,0,-
FC(F)(F)c1cccc(Nc2cc(-c3ccccc3)nc3ncnn23)c1,0,0,0,0,0,0,-
Cc1nc(-c2ccc(S(=O)(=O)N3CCN(c4ccccc4)CC3)cc2)co1,12,0,0,0,0,0,0
CC(C)(C)OC(=O)[C@H](Cc1ccccc1)NC(=O)c1[nH]cnc1C(=O)N[C@@H](Cc1ccccc1)C(=O)OCc1ccccc1,13,0,0,0,0,0,0
O=C(CSc1nnc(-c2cccc(Cl)c2)n1Cc1ccco1)c1ccc(F)cc1,-,-,0,-,-,-,-
SMILES,SARS 3CLpro inh-1,GDH-TPI inh,CCHFV vOTU inh,RecA intein inh,Mtb FBA inh,VHR inh abs,SARS 3CLpro inh-2
O=C(CSc1ccc(F)cc1)Nc1ccc2c(c1)C(=O)NC2=O,13,0,0,0,0,0,0
CCn1nc(-c2ccccc2)nc2c(=O)n(C)c(=O)nc1-2,17,0,-,95,0,0,37
NC(=O)CCn1c(C(=O)c2cc(Cl)c(N)c(Cl)c2)c2ccccc2[n+]1[O-],30,0,0,0,0,0,35
COc1cc(NS(=O)(=O)c2ccc(NC(=S)NC(=O)c3ccc(F)cc3)cc2)nc(OC)n1,12,0,0,0,0,0,0
COC(=O)C1CN(Cc2ccccc2)CCS(=O)(=O)N1Cc1cn(Cc2ccc(F)cc2)nn1 (stereo unspecified),-,-,0,-,-,-,-
O=C(C[C@H]1CC[C@@H](NC(=O)Cc2cccnc2)[C@@H](CO)O1)NCc1ccc2c(c1)OCO2,-,-,0,-,-,-,-
Cc1ccc(C(=O)c2c3ccc(C(F)(F)F)cc3[n+]([O-])n2CCC(N)=O)cc1,27,0,0,0,0,0,21
COc1ccc(C(=O)NCc2ccc3c(c2)OCO3)cc1,0,0,0,0,0,0,-
Cc1c(OC(C(=O)O)c2ccccc2)ccc2c3c(c(=O)oc12)CCC3 (stereo unspecified),0,0,0,0,0,0,-
Cc1cc2c(cc1C)C(c1ccccc1F)CC(=O)N2 (stereo unspecified),13,0,0,0,0,0,0
C/C(=N/O)c1ccc(Oc2cnccn2)cc1,0,0,0,0,0,0,-
O=C(c1ccccn1)N(Cc1ccco1)C1(C(=O)Nc2ccc(Br)cc2)CCCCC1,-,0,0,-,0,-,-
Cc1cc(C)nc(NNC(=O)c2ccccc2O)n1,0,0,0,0,0,0,-
CCN(CC)C(=O)Cn1cc(/C=C2\C(=O)NC(=O)N(c3ccccc3F)C2=O)c2ccccc21,17,0,0,0,0,0,23
CCn1c(Cc2cccs2)nnc1SCC(=O)Nc1ccc2c(c1)OCCO2,-,-,0,-,-,-,-
O=C1/C(=C/c2cccc(Cl)c2)SC(=S)N1CCC(=O)N1CCCCC1CCO (stereo unspecified),14,0,0,0,0,0,0
COC(=O)c1ccc(/C=N/NC(=O)CC(=O)NC(C)C)cc1,0,0,0,0,0,0,-
COC(=O)c1cc(-c2ccccc2)sc1N,51,0,0,0,0,0,0
C/C(=N\NC(=O)c1cccc2ccccc12)c1ccccn1,0,0,0,0,0,0,-
Nc1c(C(O)(C(F)(F)F)C(F)(F)F)cc(C(O)(C(F)(F)F)C(F)(F)F)c2ccccc12,14,0,-,0,0,0,0
O=C(CCS(=O)(=O)c1ccccc1)N1CCN(c2ccc(F)cc2)CC1,13,0,0,0,0,0,0
CCOc1cc(C(N)=O)cc(Br)c1OC,15,0,0,0,0,0,0
COc1cc(OC)cc(C(=O)Nc2nc(CC(=O)NC(C)c3ccccc3)cs2)c1 (stereo unspecified),-,0,0,0,0,-,-
O=C(Cn1nnc2ccccc21)c1ccc(Cl)cc1,35,0,0,0,0,0,35
